Our source for the inhibition values is PubChem BioAssay AID1446 (The Scripps Research Institute Molecular Screening Center, 2008).

About 2,400 (1.1%) of roughly 220,000 compounds were called active. Only a selection was taken, and actives are over-represented in it overall. A number with no mark means an inactive call.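 Rule for the calls: active = inhibition above the campaign mean plus 3 SD over all tested compounds (cut at about 24% in these data); inactive = the rest.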

The inhibition is the change of the read-out against control, counted positive when it falls.

The assay can be described thus: viability loss in Ba/F3 EpoR-JAK2V617F cells – cell-based, luminescence, JAK2V617F inhibitor project, primary screen (AID 1446).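 Note: cytokine-independent growth of Ba/F3 cells driven by EpoR plus mutant JAK2; 0% = DMSO-treated cells and 100% = JAK inhibitor I control.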 Conditions: ATP luminescence, at 5.6 µM, stronger effect = higher value.
Take `C/C(=N\NC(=O)OC(C)(C)C)c1ccc[nH]1`: the inhibition is 1.03%.

Take `Cn1cnc(C(F)(F)F)c1-c1ccc([N+](=O)[O-])cc1`: the inhibition was -0.95%.

`C/C(=N/NC(=O)CN1CCN(S(=O)(=O)c2ccc(Br)cc2)CC1)c1ccncc1`: the inhibition is -1.23%.

`Cc1nc(CNS(=O)(=O)c2cc([N+](=O)[O-])ccc2C)cs1`: the inhibition is 0.63%. Take `Cc1ccc(NC(=O)CC2S/C(=N/N=C3\CCCc4ccccc43)NC2=O)cc1` (configuration not stated): the inhibition is -2.25%. In the case of `COc1ccc(F)cc1C(=O)C1CCCN(C(=O)CCc2ccccn2)C1` (configuration not stated), the inhibition is 0.16%. `Cc1ccc(S(=O)(=O)NC(=O)N2CCCC(C)(C)C2)cc1`: the inhibition is -3.44%. For the molecule `Cc1ccc(C(=O)NN(CCC#N)C2=NS(=O)(=O)c3ccccc32)cc1`, the inhibition was -4.16%. As to `Cc1ccc2c(c1)C1CN(C)CCC1N2S(=O)(=O)c1ccc(Oc2ccc([N+](=O)[O-])cc2)cc1` (configuration not stated), the inhibition was -5.1%. In the case of `CN1/C(=C\C(=O)c2cccnc2Cl)C(C)(C)c2ccccc21`, the inhibition is 2.48%. `O=C(Cc1ccccc1)Nc1c(Cl)ccc2nsnc12`: the inhibition was -3.82%.

Regarding `COC(=O)Nc1nc2ccc(Sc3ccccc3)cc2[nH]1`, the inhibition is 83.8% (active). In the case of `CCOC(=O)N1CCN(C(=O)C2CCN(Cc3ccc(OC)cc3OC)CC2)CC1`, the inhibition was -0.59%. For `Oc1ccc2ccccc2c1C=Nc1ccccc1`, the inhibition is 0.08%. The value for `COc1ccc(/C=N/OCC(=O)N(Cc2ccccc2)c2ccccc2C(=O)O)cc1` was -2.1%; that for `CC1(C)CC(N2CCN(C(c3ccccc3)c3ccccc3)CC2)=CC(=[N+]2CCCCC2)C1` was 98.8% (active).

Consider `S=c1[nH]nc(-c2ccccc2)n1/N=C/c1c[nH]c2ccccc12`, for which the inhibition was -2.71%.

As for `CCOC(=O)NC(=O)/C(C#N)=C\c1ccccc1`, the inhibition was 1.65%.

Turning to `O=C1CCCN1CCCNc1ncnc2c1[nH]c1ccccc12`, the inhibition was -3.47%. Regarding `Cc1ccc(O)c(CCc2ccccc2)n1`, the inhibition is -4.38%. As to `COc1ccc(-c2csc(NC3OC(=O)c4ccccc43)n2)cc1` (configuration not stated), the inhibition is 11.9%. Regarding `COc1ccc(Cn2c(-c3ccc(Cl)cc3)c[n+]3ccccc23)cc1`, the inhibition was 88.9% (active). Consider `COc1ccc(C(=O)C[n+]2ccc(N)c(C)c2C)cc1`, for which the inhibition was 97.4% (active).

For `CCOc1cccc(-n2nnnc2-c2ccc(OC)cc2)c1`, the inhibition was 62.5% (active).

As to `CON(C)S(=O)(=O)c1ccc2c(c1)NC(=O)C1CCCN21` (configuration not stated), the inhibition is 1.23%. With `O=C1/C(=C\c2ccsc2)NC(=S)N1c1ccccc1`, the inhibition was -2.32%. The value for `COc1ccc(CS(=O)/C(Cl)=C(/Cl)C(=O)Nc2ccc(OC)nc2)cc1` (configuration not stated) was 101% (active).
